# Test results taken from publication PMC7862700, “An all-to-all approach to the identification of sequence-specific readers for epigenetic DNA modifications on cytosine”.
# How the values were obtained:
# Assay in all cases: DAPPL (digital affinity profiling via proximity ligation, sequencing); 10 mM Tris-HCl pH 7.5, 50 mM NaCl, 1 mM DTT, 4% glycerol, room temperature, 30 min; GST-TFs on glutathione beads, 16-mer random dsDNA library, 0.1% formaldehyde crosslink after washing; high values mean tight binding
# [1] = molecular target: T1, FLI1 (Homo sapiens, UniProt Q01543 1-452); conditions: protein: recombinant; tags: N-terminal GST; dsDNA, one strand shown
# T1 sequence: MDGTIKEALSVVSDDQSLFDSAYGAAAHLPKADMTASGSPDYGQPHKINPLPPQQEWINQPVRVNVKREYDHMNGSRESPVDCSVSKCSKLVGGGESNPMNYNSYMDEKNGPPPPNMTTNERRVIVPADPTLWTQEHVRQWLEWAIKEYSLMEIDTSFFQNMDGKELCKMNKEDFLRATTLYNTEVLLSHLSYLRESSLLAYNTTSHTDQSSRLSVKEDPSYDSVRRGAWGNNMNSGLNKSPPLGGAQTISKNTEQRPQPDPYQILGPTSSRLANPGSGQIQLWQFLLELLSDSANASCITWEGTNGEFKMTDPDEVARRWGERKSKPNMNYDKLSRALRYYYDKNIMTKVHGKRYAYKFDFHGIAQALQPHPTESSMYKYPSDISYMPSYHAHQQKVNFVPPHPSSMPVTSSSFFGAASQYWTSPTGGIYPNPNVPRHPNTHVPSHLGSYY
# In short: (§1)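 Each value of binding signal is a hexamer's read frequency for a factor divided by the same hexamer's frequency in the tag-only sample. Barcoded, bead-captured GST fusions of human transcription factors made in yeast were pooled with that sample and incubated with 200 nmole of a random double-stranded 16-mer DNA library in Tris/NaCl/DTT/glycerol buffer at room temperature for 30 min. Washing, 0.1% formaldehyde crosslinking, proximity ligation, PCR and Illumina NextSeq500 sequencing followed.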
# [2] = molecular target: T2, ELK1 (Homo sapiens, UniProt P19419 1-428); conditions: protein: recombinant; tags: N-terminal GST; dsDNA, one strand shown
# T2 sequence: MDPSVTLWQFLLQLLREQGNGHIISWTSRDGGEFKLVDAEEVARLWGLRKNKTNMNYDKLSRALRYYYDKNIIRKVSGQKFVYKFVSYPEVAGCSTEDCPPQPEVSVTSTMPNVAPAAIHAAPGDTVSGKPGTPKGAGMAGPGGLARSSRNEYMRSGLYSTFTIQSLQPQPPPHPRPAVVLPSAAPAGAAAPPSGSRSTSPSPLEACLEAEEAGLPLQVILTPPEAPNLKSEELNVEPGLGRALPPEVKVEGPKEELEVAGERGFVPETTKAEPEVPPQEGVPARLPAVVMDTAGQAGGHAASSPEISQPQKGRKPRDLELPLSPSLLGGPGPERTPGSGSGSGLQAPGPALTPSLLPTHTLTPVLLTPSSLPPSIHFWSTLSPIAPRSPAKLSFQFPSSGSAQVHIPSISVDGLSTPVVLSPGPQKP
# In short: as §1
# [3] = molecular target: T3, GABPA (Homo sapiens, UniProt Q06546 1-454); conditions: protein: recombinant; tags: N-terminal GST; dsDNA, one strand shown
# T3 sequence: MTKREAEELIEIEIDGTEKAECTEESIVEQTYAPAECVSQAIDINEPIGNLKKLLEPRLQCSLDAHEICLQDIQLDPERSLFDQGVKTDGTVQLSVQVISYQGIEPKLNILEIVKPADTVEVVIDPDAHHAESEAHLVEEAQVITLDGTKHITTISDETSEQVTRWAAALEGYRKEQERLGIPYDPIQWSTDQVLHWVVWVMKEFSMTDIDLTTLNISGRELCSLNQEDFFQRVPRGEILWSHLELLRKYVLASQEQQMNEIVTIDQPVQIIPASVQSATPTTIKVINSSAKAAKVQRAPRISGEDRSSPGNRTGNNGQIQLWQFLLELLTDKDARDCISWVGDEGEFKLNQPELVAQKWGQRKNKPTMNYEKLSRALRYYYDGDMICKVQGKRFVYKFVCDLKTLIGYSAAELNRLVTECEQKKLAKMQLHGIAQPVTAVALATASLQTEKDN
# In short: as §1
# [4] = molecular target: T4, ERG (Homo sapiens, UniProt P11308 1-479); conditions: protein: recombinant; tags: N-terminal GST; dsDNA, one strand shown
# T4 sequence: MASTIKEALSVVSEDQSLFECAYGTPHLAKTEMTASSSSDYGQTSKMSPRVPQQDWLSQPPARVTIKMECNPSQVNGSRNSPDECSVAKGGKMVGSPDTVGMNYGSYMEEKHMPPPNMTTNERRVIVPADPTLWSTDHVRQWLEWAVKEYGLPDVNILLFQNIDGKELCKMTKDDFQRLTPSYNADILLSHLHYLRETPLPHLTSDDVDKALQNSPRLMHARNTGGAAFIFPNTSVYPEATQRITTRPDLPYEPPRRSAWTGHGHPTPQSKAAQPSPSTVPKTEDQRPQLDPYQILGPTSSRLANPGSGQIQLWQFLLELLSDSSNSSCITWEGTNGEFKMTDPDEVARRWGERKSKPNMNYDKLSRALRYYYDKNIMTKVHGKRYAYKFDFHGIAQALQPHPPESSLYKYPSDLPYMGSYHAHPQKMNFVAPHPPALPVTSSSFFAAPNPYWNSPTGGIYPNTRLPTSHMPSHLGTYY
# In short: as §1
# [5] = molecular target: ELF1 (Homo sapiens, UniProt P32519 1-619); conditions: protein: recombinant; tags: N-terminal GST; dsDNA, one strand shown
# In short: as §1
# [6] = molecular target: T5, EHF (Homo sapiens, UniProt Q9NZC4 1-300); conditions: protein: recombinant; tags: N-terminal GST; dsDNA, one strand shown
# T5 sequence: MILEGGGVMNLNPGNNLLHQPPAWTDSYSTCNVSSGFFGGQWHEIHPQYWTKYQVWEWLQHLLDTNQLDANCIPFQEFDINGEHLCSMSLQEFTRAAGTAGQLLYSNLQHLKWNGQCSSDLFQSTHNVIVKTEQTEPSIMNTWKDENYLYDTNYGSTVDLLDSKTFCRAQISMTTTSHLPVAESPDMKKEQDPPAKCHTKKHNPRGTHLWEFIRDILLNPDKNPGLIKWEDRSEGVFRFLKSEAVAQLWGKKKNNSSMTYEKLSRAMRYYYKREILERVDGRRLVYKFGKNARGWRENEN
# In short: as §1
# [7] = molecular target: SPI1 (Homo sapiens, UniProt P17947 1-270); conditions: protein: recombinant; tags: N-terminal GST; dsDNA, one strand shown
# In short: as §1
# [8] = molecular target: SPIB (Homo sapiens, UniProt Q01892 1-262); conditions: protein: recombinant; tags: N-terminal GST; dsDNA, one strand shown
# In short: as §1
# [9] = molecular target: T6, ELK3 (Homo sapiens, UniProt P41970 1-407); conditions: protein: recombinant; tags: N-terminal GST; dsDNA, one strand shown
# T6 sequence: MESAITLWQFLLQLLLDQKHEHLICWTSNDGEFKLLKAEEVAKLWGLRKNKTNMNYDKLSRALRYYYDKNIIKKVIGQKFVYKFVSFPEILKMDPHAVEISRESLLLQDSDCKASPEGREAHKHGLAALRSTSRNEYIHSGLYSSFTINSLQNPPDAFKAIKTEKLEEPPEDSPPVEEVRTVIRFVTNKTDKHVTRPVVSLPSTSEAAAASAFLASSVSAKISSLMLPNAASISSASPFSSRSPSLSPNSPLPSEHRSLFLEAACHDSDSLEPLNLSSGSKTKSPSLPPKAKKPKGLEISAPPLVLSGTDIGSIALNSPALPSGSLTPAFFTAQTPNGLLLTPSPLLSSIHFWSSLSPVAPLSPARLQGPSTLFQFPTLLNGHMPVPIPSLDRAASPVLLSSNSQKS
# In short: as §1
# [10] = molecular target: T7, FEV (Homo sapiens, UniProt Q99581 1-238); conditions: protein: recombinant; tags: N-terminal GST; dsDNA, one strand shown
# T7 sequence: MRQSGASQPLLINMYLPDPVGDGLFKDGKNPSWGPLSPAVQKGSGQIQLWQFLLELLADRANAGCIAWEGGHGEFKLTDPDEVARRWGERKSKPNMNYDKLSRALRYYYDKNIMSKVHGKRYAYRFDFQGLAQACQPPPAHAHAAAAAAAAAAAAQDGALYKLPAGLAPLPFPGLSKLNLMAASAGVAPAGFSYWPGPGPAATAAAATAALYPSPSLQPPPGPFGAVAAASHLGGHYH
# In short: as §1
# [11] = molecular target: ETV5 (Homo sapiens, UniProt P41161 1-510); conditions: protein: recombinant; tags: N-terminal GST; dsDNA, one strand shown
# In short: as §1
# [12] = molecular target: HSF1 (Homo sapiens, UniProt Q00613 1-529); conditions: protein: recombinant; tags: N-terminal GST; chain copies: 3; dsDNA, one strand shown
# In short: as §1
# [13] = molecular target: T8, SPIC (Homo sapiens, UniProt Q8N5J4 1-248); conditions: protein: recombinant; tags: N-terminal GST; dsDNA, one strand shown
# T8 sequence: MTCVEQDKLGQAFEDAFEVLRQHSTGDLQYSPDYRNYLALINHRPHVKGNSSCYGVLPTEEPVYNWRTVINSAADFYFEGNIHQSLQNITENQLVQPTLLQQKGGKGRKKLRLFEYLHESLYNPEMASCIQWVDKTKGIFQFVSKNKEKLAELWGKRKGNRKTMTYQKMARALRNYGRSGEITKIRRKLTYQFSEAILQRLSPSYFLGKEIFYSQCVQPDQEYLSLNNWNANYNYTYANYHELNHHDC
# In short: as §1
# [14] = molecular target: ELF4 (Homo sapiens, UniProt Q99607 1-663); conditions: protein: recombinant; tags: N-terminal GST; dsDNA, one strand shown
# In short: as §1
# [15] = molecular target: T9, ELK4 (Homo sapiens, UniProt P28324-2 1-405); conditions: protein: recombinant; tags: N-terminal GST; dsDNA, one strand shown
# T9 sequence: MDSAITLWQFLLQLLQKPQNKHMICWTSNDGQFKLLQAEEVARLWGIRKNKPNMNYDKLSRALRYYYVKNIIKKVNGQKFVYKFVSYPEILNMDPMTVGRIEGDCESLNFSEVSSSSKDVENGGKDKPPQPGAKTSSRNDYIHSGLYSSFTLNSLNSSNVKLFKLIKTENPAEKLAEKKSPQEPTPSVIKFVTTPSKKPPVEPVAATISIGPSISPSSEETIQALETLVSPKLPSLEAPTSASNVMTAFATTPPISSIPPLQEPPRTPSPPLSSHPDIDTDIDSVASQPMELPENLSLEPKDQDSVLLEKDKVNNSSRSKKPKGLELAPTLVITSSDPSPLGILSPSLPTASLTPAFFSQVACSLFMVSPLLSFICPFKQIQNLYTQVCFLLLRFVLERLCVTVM
# In short: as §1
# [16] = molecular target: T10, ETV2 (Homo sapiens, UniProt O00321 1-342); conditions: protein: recombinant; tags: N-terminal GST; dsDNA, one strand shown
# T10 sequence: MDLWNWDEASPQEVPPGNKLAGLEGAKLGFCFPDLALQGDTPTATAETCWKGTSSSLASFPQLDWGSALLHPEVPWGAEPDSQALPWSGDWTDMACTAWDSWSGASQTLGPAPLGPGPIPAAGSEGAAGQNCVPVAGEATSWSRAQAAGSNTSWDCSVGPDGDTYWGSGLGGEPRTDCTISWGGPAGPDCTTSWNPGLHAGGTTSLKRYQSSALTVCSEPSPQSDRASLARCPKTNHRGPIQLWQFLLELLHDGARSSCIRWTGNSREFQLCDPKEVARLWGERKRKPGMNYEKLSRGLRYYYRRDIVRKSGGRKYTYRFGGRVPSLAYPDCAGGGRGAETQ
# In short: as §1
# [17] = molecular target: T11, ELF3 (Homo sapiens, UniProt P78545 1-371); conditions: protein: recombinant; tags: N-terminal GST; dsDNA, one strand shown
# T11 sequence: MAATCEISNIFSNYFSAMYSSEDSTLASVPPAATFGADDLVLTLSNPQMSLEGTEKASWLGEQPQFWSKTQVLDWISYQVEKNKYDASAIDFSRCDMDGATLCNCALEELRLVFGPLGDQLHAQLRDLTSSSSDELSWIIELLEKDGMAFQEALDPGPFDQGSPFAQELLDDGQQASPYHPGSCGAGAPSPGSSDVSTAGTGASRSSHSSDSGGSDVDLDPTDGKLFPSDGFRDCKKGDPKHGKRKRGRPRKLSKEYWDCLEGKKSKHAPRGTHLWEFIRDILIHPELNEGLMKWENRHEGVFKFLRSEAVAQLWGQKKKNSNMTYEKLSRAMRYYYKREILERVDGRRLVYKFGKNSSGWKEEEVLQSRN
# In short: as §1
# [18] = molecular target: CRX (Homo sapiens, UniProt O43186 1-299); conditions: protein: recombinant; tags: N-terminal GST; dsDNA, one strand shown
# In short: as §1
# [19] = molecular target: ETV1 (Homo sapiens, UniProt P50549 1-477); conditions: protein: recombinant; tags: N-terminal GST; dsDNA, one strand shown
# In short: as §1
# ELF1, sequence (P32519 whole entry): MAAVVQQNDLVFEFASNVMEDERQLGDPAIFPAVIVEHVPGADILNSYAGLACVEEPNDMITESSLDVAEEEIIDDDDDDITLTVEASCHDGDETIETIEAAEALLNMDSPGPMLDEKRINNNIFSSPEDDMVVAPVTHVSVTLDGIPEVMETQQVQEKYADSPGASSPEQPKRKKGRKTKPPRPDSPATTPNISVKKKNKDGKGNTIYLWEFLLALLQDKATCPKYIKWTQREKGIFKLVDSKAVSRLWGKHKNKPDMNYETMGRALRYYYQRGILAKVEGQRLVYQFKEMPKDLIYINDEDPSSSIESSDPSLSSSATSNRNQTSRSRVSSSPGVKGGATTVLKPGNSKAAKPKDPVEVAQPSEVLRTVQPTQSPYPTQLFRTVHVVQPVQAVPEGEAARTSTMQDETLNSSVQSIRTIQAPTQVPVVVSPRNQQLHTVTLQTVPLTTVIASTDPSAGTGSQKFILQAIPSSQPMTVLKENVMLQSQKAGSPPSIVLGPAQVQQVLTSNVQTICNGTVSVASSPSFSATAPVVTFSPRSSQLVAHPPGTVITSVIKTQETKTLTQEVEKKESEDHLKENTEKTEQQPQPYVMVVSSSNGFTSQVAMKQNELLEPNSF
# SPIB, sequence (Q01892 whole entry): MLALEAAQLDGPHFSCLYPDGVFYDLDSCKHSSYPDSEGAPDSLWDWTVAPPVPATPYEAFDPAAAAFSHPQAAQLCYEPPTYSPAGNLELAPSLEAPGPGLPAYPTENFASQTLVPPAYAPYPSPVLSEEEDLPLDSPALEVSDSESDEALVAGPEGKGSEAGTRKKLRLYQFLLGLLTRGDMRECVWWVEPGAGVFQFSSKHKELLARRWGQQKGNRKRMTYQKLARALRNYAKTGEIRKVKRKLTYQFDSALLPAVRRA
# ETV5, sequence (P41161 whole entry): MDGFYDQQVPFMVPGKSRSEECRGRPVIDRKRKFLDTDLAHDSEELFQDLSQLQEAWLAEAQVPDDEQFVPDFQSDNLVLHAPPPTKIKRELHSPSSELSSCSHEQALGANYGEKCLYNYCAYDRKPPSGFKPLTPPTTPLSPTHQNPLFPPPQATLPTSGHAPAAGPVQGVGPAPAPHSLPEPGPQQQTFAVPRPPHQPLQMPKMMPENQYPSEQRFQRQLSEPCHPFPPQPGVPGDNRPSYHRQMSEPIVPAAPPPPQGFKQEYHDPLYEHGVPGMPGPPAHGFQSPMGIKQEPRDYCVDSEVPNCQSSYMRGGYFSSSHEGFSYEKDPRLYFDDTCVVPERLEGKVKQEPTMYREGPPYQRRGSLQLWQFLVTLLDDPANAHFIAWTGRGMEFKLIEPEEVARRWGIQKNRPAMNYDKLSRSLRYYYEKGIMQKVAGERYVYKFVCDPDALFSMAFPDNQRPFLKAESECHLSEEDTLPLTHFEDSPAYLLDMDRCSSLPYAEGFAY
# ETV1, sequence (P50549 whole entry): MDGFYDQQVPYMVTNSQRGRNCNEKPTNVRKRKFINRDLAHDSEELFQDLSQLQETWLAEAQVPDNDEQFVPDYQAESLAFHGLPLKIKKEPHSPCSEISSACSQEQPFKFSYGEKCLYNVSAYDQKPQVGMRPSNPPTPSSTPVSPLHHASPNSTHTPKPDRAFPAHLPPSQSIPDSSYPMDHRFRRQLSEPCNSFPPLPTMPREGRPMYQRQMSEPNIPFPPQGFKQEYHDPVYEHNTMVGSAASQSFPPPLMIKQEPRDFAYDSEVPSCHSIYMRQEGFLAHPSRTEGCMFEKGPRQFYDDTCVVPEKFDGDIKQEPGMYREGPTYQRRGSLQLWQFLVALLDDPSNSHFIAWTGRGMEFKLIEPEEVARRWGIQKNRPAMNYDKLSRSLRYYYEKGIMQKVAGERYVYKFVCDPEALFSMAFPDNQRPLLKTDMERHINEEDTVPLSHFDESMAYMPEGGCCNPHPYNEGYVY
# HSF1, sequence (Q00613 whole entry): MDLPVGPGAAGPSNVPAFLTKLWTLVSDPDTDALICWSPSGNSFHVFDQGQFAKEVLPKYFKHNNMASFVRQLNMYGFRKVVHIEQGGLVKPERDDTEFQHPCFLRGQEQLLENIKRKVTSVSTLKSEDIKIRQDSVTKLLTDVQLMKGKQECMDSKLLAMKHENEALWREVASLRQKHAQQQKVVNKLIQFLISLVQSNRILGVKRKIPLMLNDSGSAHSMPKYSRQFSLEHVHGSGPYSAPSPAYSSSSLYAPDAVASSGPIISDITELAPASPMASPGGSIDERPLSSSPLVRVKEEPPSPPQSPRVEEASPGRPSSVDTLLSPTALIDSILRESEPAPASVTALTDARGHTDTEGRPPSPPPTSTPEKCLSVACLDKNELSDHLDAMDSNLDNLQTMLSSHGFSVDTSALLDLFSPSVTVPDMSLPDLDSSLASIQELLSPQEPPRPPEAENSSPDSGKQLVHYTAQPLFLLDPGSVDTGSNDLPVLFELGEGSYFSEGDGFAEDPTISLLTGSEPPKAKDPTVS
# CRX, sequence (O43186 whole entry): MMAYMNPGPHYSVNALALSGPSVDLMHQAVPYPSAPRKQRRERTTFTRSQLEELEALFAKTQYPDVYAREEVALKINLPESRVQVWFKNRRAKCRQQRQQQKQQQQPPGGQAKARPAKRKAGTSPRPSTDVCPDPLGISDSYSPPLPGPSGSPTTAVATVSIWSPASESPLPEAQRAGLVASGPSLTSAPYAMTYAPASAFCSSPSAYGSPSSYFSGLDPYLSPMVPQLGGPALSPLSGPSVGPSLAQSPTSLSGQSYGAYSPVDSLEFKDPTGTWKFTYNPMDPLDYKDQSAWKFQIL
# ELF4, sequence (Q99607 whole entry): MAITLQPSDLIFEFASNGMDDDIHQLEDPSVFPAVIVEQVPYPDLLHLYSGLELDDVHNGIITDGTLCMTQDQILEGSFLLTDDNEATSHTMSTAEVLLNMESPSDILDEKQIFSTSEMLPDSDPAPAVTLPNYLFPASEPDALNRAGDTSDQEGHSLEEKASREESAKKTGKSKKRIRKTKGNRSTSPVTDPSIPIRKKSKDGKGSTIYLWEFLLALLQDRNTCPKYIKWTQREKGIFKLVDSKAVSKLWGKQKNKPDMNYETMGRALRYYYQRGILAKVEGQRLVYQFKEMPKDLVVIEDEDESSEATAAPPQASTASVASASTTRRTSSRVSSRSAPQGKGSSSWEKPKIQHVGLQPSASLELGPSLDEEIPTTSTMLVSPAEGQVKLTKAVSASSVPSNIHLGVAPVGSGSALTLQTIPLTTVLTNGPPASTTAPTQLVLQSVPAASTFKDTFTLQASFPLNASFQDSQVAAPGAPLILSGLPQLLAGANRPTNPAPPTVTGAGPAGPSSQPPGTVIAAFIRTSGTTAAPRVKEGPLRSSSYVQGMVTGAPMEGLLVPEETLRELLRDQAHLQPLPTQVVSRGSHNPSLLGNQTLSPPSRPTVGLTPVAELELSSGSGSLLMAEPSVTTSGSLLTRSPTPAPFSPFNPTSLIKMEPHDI
sequence,measurement,setting,value
ACATCT,binding signal,[1],"1.39 fold enrichment (6-mer frequency, TF over GST control)"
same,binding signal,[2],"1.35 fold enrichment (6-mer frequency, TF over GST control)"
same,binding signal,[3],"1.35 fold enrichment (6-mer frequency, TF over GST control)"
same,binding signal,[4],"1.34 fold enrichment (6-mer frequency, TF over GST control)"
same,binding signal,[5],"1.38 fold enrichment (6-mer frequency, TF over GST control)"
same,binding signal,[6],"1.3 fold enrichment (6-mer frequency, TF over GST control)"
same,binding signal,[7],"1.4 fold enrichment (6-mer frequency, TF over GST control)"
same,binding signal,[8],"1.27 fold enrichment (6-mer frequency, TF over GST control)"
same,binding signal,[9],"1.44 fold enrichment (6-mer frequency, TF over GST control)"
same,binding signal,[10],"1.29 fold enrichment (6-mer frequency, TF over GST control)"
same,binding signal,[11],"1.31 fold enrichment (6-mer frequency, TF over GST control)"
same,binding signal,[12],"1.36 fold enrichment (6-mer frequency, TF over GST control)"
same,binding signal,[13],"1.43 fold enrichment (6-mer frequency, TF over GST control)"
same,binding signal,[14],"1.29 fold enrichment (6-mer frequency, TF over GST control)"
same,binding signal,[15],"1.4 fold enrichment (6-mer frequency, TF over GST control)"
same,binding signal,[16],"1.29 fold enrichment (6-mer frequency, TF over GST control)"
same,binding signal,[17],"1.4 fold enrichment (6-mer frequency, TF over GST control)"
same,binding signal,[18],"1.19 fold enrichment (6-mer frequency, TF over GST control)"
same,binding signal,[19],"1.32 fold enrichment (6-mer frequency, TF over GST control)"
